Where a name gives a salt, the structure may show the parent alone. ± gives the standard deviation of the averaged measurements.
Columns and labels:
Test in all cases: growth (OD600 after 10 h); higher = more growth (less inhibition)
[1] = tested on: E. coli TESEC Alr+ wild-type control; conditions: compound 0.1 mM; raw OD600 reference: median of DMSO wells 0.241, cell-free background 0.041
Description: (§1)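 TESEC Mtb Alr E. coli, or the Alr+ wild-type control, in 384-well plates with Prestwick library compounds at 0.1 mM and 1% DMSO, across arabinose induction levels of 1E3 to 1E7 nM. Growth is read as OD600 after 10 h at 37 °C in triplicate biological replicates.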

E. coli TESEC Mtb Alr [2] = conditions: compound 0.1 mM
Description: as §1

E. coli TESEC Mtb Asd = conditions: compound 0.1 mM
Description: (§2)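 TESEC E. coli strains in which the native enzyme is deleted and replaced by arabinose-inducible Mtb Asd, DapB, CysH or TrpD, each grown in its selective medium. Strains were screened against the Prestwick library at 0.1 mM and 1% DMSO in 384-well format at low and high arabinose induction. Growth is read as OD600 after 10 h in triplicate.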

E. coli TESEC Mtb DapB = conditions: compound 0.1 mM
Description: as §2

[3] = tested on: E. coli TESEC Alr+ wild-type control; conditions: compound 0.1 mM; raw OD600 reference: median of DMSO wells 0.49, cell-free background 0.052
Description: (§3)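 TESEC Mtb Alr E. coli (ΔaraC ΔtolC ΔentC Δalr ΔdadX, arabinose-inducible Mtb Alr) or the Alr+ wild-type control strain, grown in defined M9-fructose medium without D-alanine in 96-well plates with Prestwick library compounds at 0.1 mM and 1% DMSO. Low Alr induction is 0.1 µM arabinose and high induction is 10 mM arabinose.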

E. coli TESEC Mtb Alr [4] = conditions: compound 0.1 mM; remark: listed apart in the source
Description: as §3

[5] = arabinose 1000 nM, raw OD600 reference: median of DMSO wells 0.294, cell-free background 0.041
[6] = arabinose 10000 nM, raw OD600 reference: median of DMSO wells 0.264, cell-free background 0.041
[7] = arabinose 100000 nM, raw OD600 reference: median of DMSO wells 0.201, cell-free background 0.041
[8] = arabinose 1000000 nM, raw OD600 reference: median of DMSO wells 0.193, cell-free background 0.041
[9] = arabinose 10000000 nM, raw OD600 reference: median of DMSO wells 0.146, cell-free background 0.041
[10] = arabinose induction (level): High, raw OD600 reference: median of DMSO wells 0.331, cell-free background 0.041
[11] = arabinose induction (level): Low, raw OD600 reference: median of DMSO wells 0.417, cell-free background 0.041
[12] = arabinose induction (level): High, raw OD600 reference: median of DMSO wells […], cell-free background 0.041
[13] = arabinose induction (level): Low, raw OD600 reference: median of DMSO wells 0.227, cell-free background 0.041
[14] = arabinose 100 nM, raw OD600 reference: median of DMSO wells 0.413, cell-free background 0.052
[15] = arabinose 10000000 nM, raw OD600 reference: median of DMSO wells […], cell-free background 0.052

Compound | growth [1] | growth (E. coli TESEC Mtb Alr [2]; [5]) | growth (E. coli TESEC Mtb Alr [2]; [6]) | growth (E. coli TESEC Mtb Alr [2]; [7]) | growth (E. coli TESEC Mtb Alr [2]; [8]) | growth (E. coli TESEC Mtb Alr [2]; [9]) | growth (E. coli TESEC Mtb Asd; [10]) | growth (E. coli TESEC Mtb Asd; [11]) | growth (E. coli TESEC Mtb DapB; [12]) | growth (E. coli TESEC Mtb DapB; [13]) | growth [3] | growth (E. coli TESEC Mtb Alr [4]; [14]) | growth (E. coli TESEC Mtb Alr [4]; [15])
COc1cccc2c1C(=O)c1c(O)c3c(c(O)c1C2=O)C[C@@](O)(C(C)=O)C[C@@H]3O[C@H]1C[C@H](N)[C@H](O)[C@H](C)O1 [Daunorubicin hydrochloride] | 0.0457 ± 0.0022 | 0.0442 ± 0.0008 | 0.04263 ± 5.8e-05 | 0.0446 ± 0.001 | 0.04253 ± 0.00038 | 0.0433 ± 0.0001 | 0.058 ± 0.0071 | 0.0577 ± 0.0054 | 0.0527 ± 0.0011 | 0.0519 ± 0.00092 | 0.053 ± 0.00055 | 0.0571 ± 0.0011 | 0.0536 ± 0.00026
OCCN1CCN(CCCN2c3ccccc3Sc3ccc(C(F)(F)F)cc32)CC1 [Fluphenazine dihydrochloride] | 0.0421 ± 0.0038 | 0.041 ± 0.0026 | 0.0391 | 0.03987 ± 0.00021 | 0.03867 ± 0.00012 | 0.0405 ± 0.00052 | 0.0496 ± 0.00091 | 0.0515 ± 0.0021 | 0.0483 ± 0.00055 | 0.15 ± 0.1 | 0.04827 ± 0.00025 | 0.286 ± 0.21 | 0.0529 ± 0.00081
C=C1C[C@H]2[C@@H]3C=C(C)C4=CC(=O)CC[C@]4(C)[C@H]3CC[C@]2(C)[C@@]1(OC(C)=O)C(C)=O [Melengestrol acetate] | 0.20603 ± 0.00015 | 0.281 ± 0.013 | 0.295 ± 0.011 | 0.166 ± 0.0027 | 0.176 ± 0.0085 | 0.148 ± 0.0027 | 0.213 ± 0.071 | 0.343 ± 0.11 | 0.187 ± 0.0082 | 0.211 ± 0.036 | 0.205 ± 0.053 | 0.3558 ± 0.0033 | 0.142 ± 0.053
Cc1cc(N)c2ccccc2[n+]1CCCCCCCCCC[n+]1c(C)cc(N)c2ccccc21 [Dequalinium dichloride] | 0.048 ± 0.0004 | 0.04803 ± 0.00032 | 0.0469 ± 0.00052 | 0.04963 ± 0.00015 | 0.0458 ± 0.00071 | 0.049 ± 0.0001 | 0.0691 ± 0.0051 | 0.0634 ± 0.006 | 0.0601 ± 0.004 | 0.0586 ± 0.0011 | 0.0513 ± 0.0018 | 0.0979 ± 0.005 | 0.0648 ± 0.0024
CCCCNc1ccc(C(=O)OCCN(C)C)cc1 | 0.208 ± 0.0034 | 0.273 ± 0.006 | 0.255 ± 0.003 | 0.186 ± 0.0077 | 0.166 ± 0.0023 | 0.146 ± 0.0066 | 0.266 ± 0.033 | 0.354 ± 0.021 | 0.174 ± 0.019 | 0.186 ± 0.0082 | 0.468 ± 0.0089 | 0.396 ± 0.019 | 0.346 ± 0.018
CN(C)CCN(Cc1ccccc1)c1ccccn1 [Tripelennamine hydrochloride] | 0.203 ± 0.0015 | 0.281 ± 0.0071 | 0.254 ± 0.0058 | 0.181 ± 0.0046 | 0.184 ± 0.003 | 0.133 ± 0.004 | 0.232 ± 0.055 | 0.329 ± 0.1 | 0.177 ± 0.0099 | 0.209 ± 0.027 | 0.537 ± 0.091 | 0.406 ± 0.0074 | 0.307 ± 0.0053
COc1cc(NS(=O)(=O)c2ccc(N)cc2)ncn1 [Sulfamonomethoxine] | 0.222 ± 0.0061 | 0.259 ± 0.022 | 0.173 ± 0.0027 | 0.2 ± 0.0044 | 0.1141 ± 0.00026 | 0.1384 ± 0.0013 | 0.345 ± 0.061 | 0.413 ± 0.018 | 0.166 ± 0.026 | 0.19 ± 0.014 | 0.596 ± 0.092 | 0.422 ± 0.0097 | 0.331 ± 0.0088
O=c1[nH]c(=O)n([C@H]2C[C@H](O)[C@@H](CO)O2)cc1C(F)(F)F [Trifluridine] | 0.194 ± 0.02 | 0.213 ± 0.049 | 0.0994 ± 0.0099 | 0.121 ± 0.0045 | 0.082 ± 0.0069 | 0.135 ± 0.0027 | 0.13 ± 0.0033 | 0.203 ± 0.0098 | 0.164 ± 0.006 | 0.174 ± 0.0024 | 0.476 ± 0.016 | 0.077 ± 0.0037 | 0.129 ± 0.023
c1ccc(CN(CC2=NCCN2)c2ccccc2)cc1 [Antazoline hydrochloride] | 0.2355 ± 0.0022 | 0.279 ± 0.02 | 0.254 ± 0.0091 | 0.194 ± 0.021 | 0.167 ± 0.0018 | 0.14 ± 0.0039 | 0.355 ± 0.017 | 0.441 ± 0.017 | 0.185 ± 0.01 | 0.225 ± 0.043 | 0.5 ± 0.083 | 0.412 ± 0.0059 | 0.364 ± 0.015
N=C(N)c1ccc(OCCCCCOc2ccc(C(=N)N)cc2)cc1 [Pentamidine isethionate] | 0.0725 ± 0.0026 | 0.0837 ± 0.0024 | 0.0536 ± 0.0012 | 0.0903 ± 0.001 | 0.0538 ± 0.0022 | 0.095 ± 0.001 | 0.0804 ± 0.013 | 0.0745 ± 0.01 | 0.224 ± 0.008 | 0.0531 ± 0.0065 | 0.194 ± 0.068 | 0.28 ± 0.16 | 0.0605 ± 0.0026
CN1C(=O)OC(C)(C)C1=O [Trimethadione] | 0.242 ± 0.0071 | 0.283 ± 0.0076 | 0.269 ± 0.012 | 0.202 ± 0.014 | 0.185 ± 0.0082 | 0.1382 ± 0.00081 | 0.297 ± 0.098 | 0.409 ± 0.037 | 0.193 ± 0.0086 | 0.229 ± 0.042 | 0.553 ± 0.073 | 0.423 ± 0.011 | 0.344 ± 0.02
Nc1ccc(S(=O)(=O)Nc2nccs2)cc1 [Sulfathiazole] | 0.244 ± 0.013 | 0.275 ± 0.013 | 0.203 ± 0.0029 | 0.202 ± 0.029 | 0.125 ± 0.0031 | 0.142 ± 0.006 | 0.377 ± 0.045 | 0.384 ± 0.032 | 0.197 ± 0.012 | 0.199 ± 0.025 | 0.5194 ± 0.0026 | 0.422 ± 0.013 | 0.343 ± 0.02
Cn1c(NCCN(CCO)CCCc2ccc([N+](=O)[O-])cc2)cc(=O)n(C)c1=O [Nifekalant] | 0.241 ± 0.011 | 0.301 ± 0.0034 | 0.248 ± 0.003 | 0.168 ± 0.0095 | 0.144 ± 0.0052 | 0.145 ± 0.002 | 0.179 ± 0.017 | 0.428 ± 0.057 | 0.2 ± 0.033 | 0.258 ± 0.013 | 0.534 ± 0.067 | 0.4 ± 0.015 | 0.298 ± 0.02
CCOC(=O)OC(C)OC1=C(C(=O)Nc2ccccn2)N(C)S(=O)(=O)c2ccccc21 (configuration not stated) [Ampiroxicam] | 0.228 ± 0.015 | 0.27 ± 0.0052 | 0.255 ± 0.0083 | 0.183 ± 0.018 | 0.165 ± 0.007 | 0.157 ± 0.0076 | 0.237 ± 0.034 | 0.339 ± 0.033 | 0.206 ± 0.024 | 0.266 ± 0.048 | 0.582 ± 0.1 | 0.415 ± 0.01 | 0.293 ± 0.019
